Whole data set: some 5,800 sequences, median “enrichment r” near 0.68, cut for the highest 2% near 11. This is one part of a sample in which the highest values are shown more often than they occur.
T1: UNK ZnF1-6 (called full-length) (human, UniProt Q9C0B0 30-357)
T1 sequence: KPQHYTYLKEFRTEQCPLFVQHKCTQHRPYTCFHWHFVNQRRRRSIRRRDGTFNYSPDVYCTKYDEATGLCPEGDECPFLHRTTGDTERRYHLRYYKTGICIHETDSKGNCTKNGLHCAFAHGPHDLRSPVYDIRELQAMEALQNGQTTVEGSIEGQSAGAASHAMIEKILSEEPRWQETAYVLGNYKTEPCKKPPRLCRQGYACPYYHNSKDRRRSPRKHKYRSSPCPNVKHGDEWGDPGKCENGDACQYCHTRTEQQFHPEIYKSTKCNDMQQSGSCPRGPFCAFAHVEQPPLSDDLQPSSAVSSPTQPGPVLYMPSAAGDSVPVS

B1: chr1:52238154:52238269:+|CDS|ENSG00000157077|unk|total|mutant (ssRNA)
RNA: GGGAGUUCUACAGUCCGACGAUCUCUGACCGUCCCGCCAGUGUCUGUUCCCCUUCACAAUUAAAGGAUGACGGAAGUACCGGCCGAGACCCCUCCAUGUCUGCGAUUACAAGUUUAACGGUUGAUUCAGUAAUCUCAUCCCAGCAACAGAGGAUUGAGCAUCA
B2: chr2:88557131:88557241:-|3pUTR|ENSG00000172071|msi1|total|mutant (ssRNA)
RNA: GGGAGUUCUACAGUCCGACGAUCGAGGACAAGCCGCACAAACUGUAUAACGGUUUAUGUCCGCCGUUUUACCGUCCUAUUUGCCGCAUUCAACCGCUUUAUUCCUCCGAUGGUUCCCGGGUGGGUUUACAGCUUUUUGUACUUCAACAGAGGAUUGAGCAUCA
B3: ENSG00000066933:stop:overlap|stop_codon|ENSG00000066933|stop_codon|NA|stop_codon (ssRNA)
RNA: GGGAGUUCUACAGUCCGACGAUCAUAGCUCAGAGAAUUUGAAUAUGGAGUCUGAAUAUGCUAUCUCUGAGAAAUCAGAAGCUUAGCCCUUAGCUCCCUGAAGACAGCUGGCAAGUCUGAACCUUCCAGCAAGUUGCGAAAGCACAACAGAGGAUUGAGCAUCA
B4: chr5:43486917:43487111:-|CDS|ENSG00000172244|control|control|control (ssRNA)
RNA: GGGAGUUCUACAGUCCGACGAUCUUAUAAACCAGGAUCUUCAGAAACCUUGCUAGGAGAAGUUAAUGAAAAUAGAGUAUCAAUAGCAUUGAAAAAAACCUCUGAAAUCCUUCACGAUAUUGACUGUCUUCUAUCAAACUCUAACAACAGAGGAUUGAGCAUCA
B5: ENSG00000112365:stop:overlap|stop_codon|ENSG00000112365|stop_codon|NA|stop_codon (ssRNA)
RNA: GGGAGUUCUACAGUCCGACGAUCUCUACACACUGGCAAGAAGCCUUUCUCCUGCCCUGAGUGUAACUUACAGUUUGCUCGCUUAGACAACUUGAAGGCUCACUUGAAAAUUCAUAGCAAGGAGAAGCAUGCUUCAGAUGCCAGCAACAGAGGAUUGAGCAUCA
B6: chr10:30820206:30820444:-|three_prime_utr|ENSG00000183621|control|control|control (ssRNA)
RNA: GGGAGUUCUACAGUCCGACGAUCCUUAUCUAAUCUCCAAAUGAAGAAUGGGCCCAUCUGACAUAUCCUAUGAGCACAAAGCUUAGGGGACUCUUCACCGAAACCUAGACAAAUAUUUGAAUGCAUUUUUUUUUUUUUUUUUUGCAACAGAGGAUUGAGCAUCA
B7: chr8:65707876:65707977:+|CDS|ENSG00000066855|unk|FALSE|unique (ssRNA)
RNA: GGGAGUUCUACAGUCCGACGAUCCCUGCUGCCCUCAUAGCAGAGGCUCUGAAAAAGAAAUUUGCUUAUCGGUAUCGAAGUGAUAGCCAAGAUGAAGUUGAAAAAGGAAUUCCAAAGUCUGAAUCAGAGGCCACCUCAGAGAGACAACAGAGGAUUGAGCAUCA
B8: ENSG00000107863:be:win_3701|CDS|ENSG00000107863|bound_else_gene|NA|bound_elsewhere_windowed (ssRNA)
RNA: GGGAGUUCUACAGUCCGACGAUCUCUUCACAAAUGAUAAAUAUGCUGAUUUUAUUGAAGCCAAUCGUAAAGAAGAUCCUCUAGAUCGUCUGAAAACAUUAAAAAGACUAAUUCACGAUUUGCCUGAACAUCAUUAUGAAACACCAACAGAGGAUUGAGCAUCA
B9: chr10:113908677:113908778:+|3pUTR|ENSG00000196865|unk|FALSE|bound_elsewhere (ssRNA)
RNA: GGGAGUUCUACAGUCCGACGAUCAGCUAUGCUCCUUACUUACUUCUUUUAUUAUAAACAAAUUCCUUUGCUUUGGCUGAUACUAGCUGAGUCAUUGAUCAUCAUUGGUACCAUGAUAUUGUAAUCUAUGCUGCUAUUUGGCACCAACAGAGGAUUGAGCAUCA
B10: chr5:113014749:113014850:+|3pUTR|ENSG00000172795|msi1|total|mutant (ssRNA)
RNA: GGGAGUUCUACAGUCCGACGAUCUAAAAAUCCUUUUUUACAGUGGUAUCCACAAAAUACUUCUCUGCUUAUAAAUGUUAUUGCCGAAAUCUUUAUUCUGUGCCGGCCGCCUAUUUAAUUGGGUUCCACUGAACCUCAUGGGACCAACAGAGGAUUGAGCAUCA
B11: chrX:51682015:51682831:-|CDS|ENSG00000283093|control|control|control (ssRNA)
RNA: GGGAGUUCUACAGUCCGACGAUCCAGUGCCCCCGGGUCCAAGUCGGGGUCGGGAGCCACGCGGCGGCCAAGAGGUGGCUGGGUAGGUGGCGACGGAAGCGCCGCUGGCGGCGGGUCCGGAAGGCGGGCCCCAGAGACCUGCUGCAACAGAGGAUUGAGCAUCA
B12: ENSG00000156687:stop:overlap|stop_codon|ENSG00000156687|stop_codon|NA|stop_codon (ssRNA)
RNA: GGGAGUUCUACAGUCCGACGAUCACAUUUCAGAAUCCCAGCUUGAUGAAGCCGACUUCAACUACAGCAGGCAAAAUGGACUCUAGUCCACUUCCUCCCAUGAGACAGAGUGAUGGCCAGCUUGGGGACAUUUGCUUUAAAUGGCAACAGAGGAUUGAGCAUCA
B13: chr5:111496093:111496242:-|3pUTR|ENSG00000164211|unk|FALSE|unique (ssRNA)
RNA: GGGAGUUCUACAGUCCGACGAUCUUUACAUGUAUAGUUAAAUAUUAAAAUUCAUCUCUUGCAGUUCAAUAAAAGCUAUAGUAUAGAUUUUAUUUUUAAGAAGUUUAUAUAAUUCUUUUGUGAACCAAUAUGUAAAACUAGAAUCAACAGAGGAUUGAGCAUCA
B14: chr3:120327094:120327202:-|3pUTR|ENSG00000163428|unk|FALSE|unique (ssRNA)
RNA: GGGAGUUCUACAGUCCGACGAUCGAAGAGAAGUCACCAAACACCUAGGGACAGUCCUAGGCCUAGAAAGCCCUUUAAAGUAAUAGUGAAUUGUUUUAAAAUUAAGUUAUUGAGUGGCCUACUGACUACCAUCCAAAAACCUUUCAACAGAGGAUUGAGCAUCA
B15: chr17:21001410:21001511:-|3pUTR|ENSG00000124422|msi1_unk|FALSE|overlapping (ssRNA)
RNA: GGGAGUUCUACAGUCCGACGAUCUAGUACAACUUUUAGACACAGAAAUCUGAAUGACAUAUAUUGUUCUGUGUCAAGAAACUUAGAUUUUUUUUUUAACUAUUUAAAAACGUGAAACCUAUUCUUAGCUCACAGGCCAUGGAGCAACAGAGGAUUGAGCAUCA
B16: chr6:39540002:39540221:-|CDS|ENSG00000164627|control|control|control (ssRNA)
RNA: GGGAGUUCUACAGUCCGACGAUCCCACUUGGCUGGCAUGGAUAGACGUGAAUUCAGACAGUCCCAGAGCCCACCCUUCCGCCUAGGAAACCCAGAAGAAGGUCAAAGAAUGCGACUAUCCUCAGCUCCCUCACAGGCCCAGGACAACAGAGGAUUGAGCAUCA
B17: chr6:96891104:96891324:-|CDS|ENSG00000123545|unk|FALSE|unique (ssRNA)
RNA: GGGAGUUCUACAGUCCGACGAUCUAAUCAUAAGCUUUUCCCAGAAACCUGGACUGCUGAGAAAAUAAUGCAGGAAUACCAGUUAGAACAGAAAGAUGUGAAUUCUCUUCUUAAAUAUUUUGUUACUUUUGAAGUCGAAAUCUUCAACAGAGGAUUGAGCAUCA
B18: chr5:141515350:141515460:-|3pUTR|ENSG00000131504|msi1_unk|FALSE|overlapping (ssRNA)
RNA: GGGAGUUCUACAGUCCGACGAUCCUCAGCUUUCCAUCCCCAGCUAGGAAGAAAGAAUGGCACUCUUGGGCUUGGCCCAGAAUUAGAGUUAUUAGAGCAAGAGAGAGCUUAGGAAGCAUGAGGGCAACUAUAGUGAGGCCUUAUCAACAGAGGAUUGAGCAUCA
B19: chr12:100626600:100626701:+|3pUTR|ENSG00000139354|unk|FALSE|unique (ssRNA)
RNA: GGGAGUUCUACAGUCCGACGAUCAAUUUUAUCAUCAAGUAUUCCCUUAUAAAACCAAGUAACACUUCUUUAUCAGUAACUUUUAGAACUUAAAAGAAAGCAAAAAGUAAAUGGAAUUGUAGGCAAUUUAUGAAUCCUAGUAGACAACAGAGGAUUGAGCAUCA
B20: chr6:89631235:89631336:+|3pUTR|ENSG00000135299|msi1|FALSE|unique (ssRNA)
RNA: GGGAGUUCUACAGUCCGACGAUCUGAAGUUUGAAAGCUCAGAUUAAGCAAGCCAUGCCAAGAAACUGGACGAUGUGUAAGCCUAGACUCUAAAAUUCAAGAUGUGUGAAAUAAUAUAAGUCAAAAGCAAGAAAAACGUAAUCCCAACAGAGGAUUGAGCAUCA
B21: chr7:127374855:127374969:-|CDS|ENSG00000048405|unk|FALSE|unique (ssRNA)
RNA: GGGAGUUCUACAGUCCGACGAUCCCUAGAAGCCAUAUAUCCAAGUGUGGACAAACGAGAAUAUAUUAUUAAGCUAGAACCCAUAGAAACUAAUCAAAAUGCAGUAUUUCAAUAUAUUUCGAGGACUGAUAAUCCUAUUGAAGUCAACAGAGGAUUGAGCAUCA
B22: chr10:87746157:87746259:+|3pUTR|ENSG00000198682|unk|FALSE|unique (ssRNA)
RNA: GGGAGUUCUACAGUCCGACGAUCAACUGAAGACCAAAUCUUAGCAGGUAAAAGCAAUAUUCUUAUACAUUUCAUAAUAAAAUUAGCUCUAUGUAUUUUCUACUGCACCUGAGCAGGCAGGUCCCAGAUUUCUUAAGGCUUUGUCAACAGAGGAUUGAGCAUCA
B23: chr4:54297753:54297953:+|3pUTR|ENSG00000134853|msi1|FALSE|unique (ssRNA)
RNA: GGGAGUUCUACAGUCCGACGAUCUUUUUAUGAUGACAAUCAAAGCCGGCCUGAGAAACACUAUUUGUGACUUUUUAAACGAUUAGUGAUGUCCUUAAAAUGUGGUCUGCCAAUCUGUACAAAAUGGUCCUAUUUUUGUGAAGACAACAGAGGAUUGAGCAUCA

Target: T1, UNK ZnF1-6 (called full-length)
Test: nsRBNS (natural sequence RNA bind-n-seq); RBNS binding buffer (assumed for nsRBNS): 25 mM Tris pH 7.5, 150 mM KCl, 3 mM MgCl2, 0.01% Triton X-100, 500 ug/ml BSA, 20 U/ml SUPERase-In, 4 C; UNK is unkempt and MSI1 is Musashi-1; names of the RNAs are library labels; protein concentration not given here; high values mean tight binding

Row | Binder | binding signal [enrichment R]
1 | B1 | 0.482
2 | B2 | 0.471
3 | B3 | 15.4
4 | B4 | 0.69
5 | B5 | 0.948
6 | B6 | 27.7
7 | B7 | 0.424
8 | B8 | 0.382
9 | B9 | 3.85
10 | B10 | 0.567
11 | B11 | 6.11
12 | B12 | 0.56
13 | B13 | 2.13
14 | B14 | 3.46
15 | B15 | 24.9
16 | B16 | 0.794
17 | B17 | 0.645
18 | B18 | 13.3
19 | B19 | 4.55
20 | B20 | 0.227
21 | B21 | 18.1
22 | B22 | 18.7
23 | B23 | 0.454

From PMC12136788
